Assay results as given in PubChem BioAssay (NCATS).
Records with an inconclusive call do not appear. Active and inactive are the calls of the source. Unless noted, the call rests on the fitted dose curve.

Tests used:
[1] = Primary qHTS for inhibitors of SARS-S pseudo-typed particle cell entry (AID 1479145); settings: outcome: dose series up to 57.1 µM unless noted; further: nearly all actives have a fitted effect of over 45% in size; on activity change, negative = inhibition: on the % scale 0 is the no-effect control and ±100 the full control effect
[2] = Primary qHTS for Huh7 cytotoxicity: counterscreen for inhibitors of MERS-S pseudotyped particle cell entry (AID 1479147); settings: outcome: dose series up to 57.1 µM unless noted; on activity change, negative = cytotoxicity: on the % scale 0 is the no-effect control and ±100 the full control effect
[3] = Primary qHTS for inhibitors of MERS-S pseudo-typed particle cell entry (AID 1479149); settings: outcome: dose series up to 57.1 µM unless noted; further: nearly all actives have a fitted effect of over 60% in size; on activity change, negative = inhibition: on the % scale 0 is the no-effect control and ±100 the full control effect
[4] = Primary qHTS for Vero E6 cytotoxicity: counterscreen for inhibitors of SARS-S pseudo-typed particle cell entry (AID 1479150); settings: outcome: dose series up to 57.1 µM unless noted; on activity change, negative = cytotoxicity: on the % scale 0 is the no-effect control and ±100 the full control effect
[5] = Cytotoxicity counterscreen for inhibitors of SARS-CoV-2 cell entry (AID 1645845); settings: outcome: dose series up to 57.1 µM unless noted; further: nearly all actives have a fitted effect of over 50% in size
Summary of the method: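 48 h compound treatment (after 1 h preincubation), HEK293-ACE2 cells, 37 C/5% CO2; ATP luminescence endpoint; normalized to cell wells and media blanks.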

[6] = Primary qHTS to identify inhibitors of SARS-CoV-2 cell entry (AID 1645846); settings: SARS-CoV-2 pseudovirus cell entry assay, luminescence; activity change, negative = inhibition: at 57.1 µM (top of the series) unless noted; further: nearly all actives have a fitted effect of over 45% in size
Summary of the method: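 HEK293-ACE2 (Expi293F, stable hACE2), 1500 cells/well, o/n 37C; cpd 23 nL pin, 1 h; MLV-PP w/ SARS-CoV-2-S (Wuhan-Hu-1, Δ19 C-term); 48 h 37C; Bright-Glo luminescence; normalized vs S-PP and bald PP.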

[7] = target: Glutathione peroxidase 1 (Homo sapiens) (UniProt P07203); assay: Primary qHTS Assay for Inhibitors of Recombinant Selenoprotein Glutathione Peroxidase 1 (GPX1) (AID 1845191; active means well fitted inhibition curve with a large enough effect; further: nearly all actives have a fitted effect of over 65% in size; further: potency means the concentration at half of the fitted maximal effect)
Sequence of Glutathione peroxidase 1 (Homo sapiens) (P07203 whole entry, looked up): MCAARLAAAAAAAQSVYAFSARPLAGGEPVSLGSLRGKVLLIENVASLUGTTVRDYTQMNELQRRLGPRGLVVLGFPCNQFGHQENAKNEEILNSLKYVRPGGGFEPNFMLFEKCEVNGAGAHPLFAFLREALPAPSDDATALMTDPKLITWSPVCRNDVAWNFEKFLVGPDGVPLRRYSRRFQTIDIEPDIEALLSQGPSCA
Summary of the method: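 10 nM GPX1 + cpd, 30 min RT; start w/ 1 mM GSH, 0.5 mM cumene hydroperoxide, 0.5 mM NADPH, 100 nM GR, 0.01% BSA; buffer 50 mM Tris-HCl pH 7.5, 2 mM EDTA, 150 mM NaCl; Fl 340/450, 0 & 15 min.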

CN(CC(=O)N1CCOCC1)Cc1c(Cl)cccc1NC(=O)c1ccccc1
-38.4%: activity change, negative = inhibition [6]
inactive: Potency [1] | Potency [2] | Potency [3] | Potency [4] | Potency [5]

Cc1cc(Nc2ncc(Cl)c(Nc3ccccc3S(=O)(=O)C(C)C)n2)c(OC(C)C)cc1C1CCNCC1
-32%: activity change, negative = inhibition [6]
inactive: Potency [1] | Potency [2] | Potency [3] | Potency [4] | Potency [5]

OCCOCCOCCO
inactive: Potency [1] | Potency [2] | Potency [3] | Potency [4] | Potency [5] | Potency [6]

C[C@]12CCC3=C4CCC(=O)C=C4CC[C@H]3[C@@H]1CC[C@@]2(O)CC#N
inactive: Potency [1] | Potency [2] | Potency [3] | Potency [4] | Potency [5]
-3.65%: activity change, negative = inhibition [6]

O=C(O)C1=C(CSc2nnnn2CS(=O)(=O)O)CS[C@@H]2[C@@H](NC(=O)[C@H](O)c3ccccc3)C(=O)N12
inactive: Potency [1] | Potency [2] | Potency [3] | Potency [4] | Potency [5]
-22.2%: activity change, negative = inhibition [6]

CC(C)(C)NCC(O)COc1ccccc1C#N (stereo not drawn)
inactive: Potency [1] | Potency [2] | Potency [3] | Potency [4] | Potency [5]
-9.12%: activity change, negative = inhibition [6]

OC[C@H]1O[C@@H](c2ccc(F)c(Cc3cc4ccccc4s3)c2)[C@H](O)[C@@H](O)[C@@H]1O
-24.7%: activity change, negative = inhibition [6]
inactive: Potency [1] | Potency [2] | Potency [3] | Potency [4] | Potency [5]

CCCCCCCCCCCCCCCC(=O)OC1C(SC)OC(C(NC(=O)C2CC(CCC)CN2C)C(C)Cl)C(O)C1O (stereo not drawn)
-14%: activity change, negative = inhibition [6]
inactive: Potency [1] | Potency [2] | Potency [3] | Potency [4] | Potency [5]

CCCC(=O)O[C@]1(C(=O)COC(=O)CC)[C@@H](C)C[C@H]2[C@@H]3CCC4=CC(=O)C=C[C@]4(C)[C@@]3(F)[C@@H](O)C[C@@]21C
inactive: Potency [1] | Potency [2] | Potency [3] | Potency [4] | Potency [5] | Potency [6]

CCCCOc1ccc(C[N+]2(C)C3CCC2CC(OC(=O)[C@H](CO)c2ccccc2)C3)cc1 (stereo partly drawn)
inactive: Potency [1] | Potency [2] | Potency [3] | Potency [4] | Potency [5] | Potency [7]
-21.1%: activity change, negative = inhibition [6]

C1CNCCN1
2.96% [at 114 µM]: activity change, negative = inhibition [6]
inactive: Potency [1] | Potency [2] | Potency [3] | Potency [4] | Potency [5]

NC[C@@H]1O[C@H](O[C@H]2[C@H](O)[C@H](O[C@H]3[C@@H](O)[C@H](N)C[C@H](N)[C@H]3O[C@H]3O[C@H](CN)[C@H](O)[C@H](O)[C@H]3N)O[C@@H]2CO)[C@@H](N)[C@@H](O)[C@@H]1O
inactive: activity change, negative = inhibition [1] -20.9% [at 5.34 µM] | outcome [2] inactive [at 5.34 µM] | activity change, negative = inhibition [3] 3.6% [at 5.34 µM] | activity change, negative = cytotoxicity [4] -3.76% [at 5.34 µM] | activity change, negative = cytotoxicity [5] 2.87% [at 5.25 µM]
-25.4% [at 5.25 µM]: activity change, negative = inhibition [6]

Cc1cc2nc3c(=O)[nH]c(=O)nc-3n(C[C@H](O)[C@H](O)[C@H](O)COP(=O)(O)OP(=O)(O)OC[C@H]3O[C@@H](n4cnc5c(N)ncnc54)[C@H](O)[C@H]3O)c2cc1C
-9.08% [at 27.1 µM]: activity change, negative = inhibition [6]
inactive: Potency [1] | Potency [2] | Potency [3] | Potency [4] | Potency [5]

NC(=S)NS(=O)(=O)c1ccc(N)cc1
inactive: Potency [1] | Potency [2] | Potency [3] | Potency [4] | Potency [5]
-18.4%: activity change, negative = inhibition [6]

CCCCCCCCCCCCCCCC(=O)OCC=C(C)C=CC=C(C)C=CC1=C(C)CCCC1(C)C
inactive: Potency [1] | Potency [2] | Potency [3] | Potency [4] | Potency [5]
-0.93%: activity change, negative = inhibition [6]

CO[C@H]1C[C@@H]2CC[C@@H](C)[C@@](O)(O2)C(=O)C(=O)N2CCCC[C@H]2C(=O)O[C@H]([C@H](C)C[C@@H]2CC[C@@H](OCCO)[C@H](OC)C2)CC(=O)[C@H](C)/C=C(/C)[C@@H](O)[C@@H](OC)C(=O)[C@H](C)C[C@H](C)\C=C/C=C\C=C/1C
-11.8% [at 27.1 µM]: activity change, negative = inhibition [6]
inactive: Potency [1] | Potency [2] | Potency [3] | Potency [4] | Potency [5]

CO[C@H]1O[C@@H]2O[C@@]3(C)CC[C@H]4[C@H](C)CC[C@@H]([C@@H]1C)[C@@]24OO3
-7.86%: activity change, negative = inhibition [6]
inactive: Potency [1] | Potency [2] | Potency [3] | Potency [4] | Potency [5]

ClCC1CO1 (stereo not drawn) (tested in a mixture with another compound)
-15.1%: activity change, negative = inhibition [6]
inactive: Potency [1] | Potency [2] | Potency [3] | Potency [4] | Potency [5]

O=c1ccc2cc(O[C@@H]3O[C@H](CO)[C@H](O)[C@H](O)[C@H]3O)c(O)cc2o1
inactive: Potency [1] | Potency [2] | Potency [3] | Potency [4] | Potency [5] | Potency [6]
active: Potency [7] 16.1 µM

CC12C=CC(=O)NC1CCC1C2CCC2(C)C(C(=O)Nc3cc(C(F)(F)F)ccc3C(F)(F)F)CCC12 (stereo not drawn)
-8.68%: activity change, negative = inhibition [6]
inactive: Potency [1] | Potency [2] | Potency [3] | Potency [4] | Potency [5]

CN[C@H]1C(=O)N[C@@H]2Cc3ccc(cc3)Oc3cc4cc(c3O[C@@H]3O[C@H](C(=O)O)[C@@H](O)[C@H](O)[C@H]3NC(=O)CCCCCCCCC(C)C)Oc3ccc(cc3Cl)[C@@H](O)[C@@H]3NC(=O)[C@H](NC(=O)[C@@H]4NC(=O)[C@@H](NC2=O)c2cc(cc(O)c2Cl)Oc2cc1ccc2O)c1ccc(O)c(c1)-c1c(O[C@H]2O[C@H](CO)[C@@H](O)[C@H](O)[C@@H]2O)cc(O)cc1[C@@H](C(=O)NCCCN(C)C)NC3=O
0.0393% [at 27.1 µM]: activity change, negative = inhibition [6]
inactive: Potency [1] | Potency [2] | Potency [3] | Potency [4] | Potency [5]
